Source: PubChem (National Center for Advancing Translational Sciences (NCATS))
HT1080NT lethal = qHTS for induction of synthetic lethality in tumor cells producing 2HG: qHTS for the HT-1080-NT fibrosarcoma cell line | HT-1080-NT fibrosarcoma viability, CellTiter-Glo ATP luminescence, 48 h | Potency, µM (doses to about 46.1 µM), for the others: at the highest dose activity, negative = less viability, actives largely listed as cytotoxic | actives 1.6% (n = 360,000);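 also: NT is the 2HG producing partner of a matched IDH1 knockdown line; 0% = DMSO-treated cells and -100% = media-only wells without cells; nearly all actives have a fitted effect of over 55% in size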
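Read-out is CellTiter-Glo luminescence after 10 minutes at room temperature, following 48 hours' compound treatment of HT-1080-NT cells (750 cells/well, RPMI, 5% FBS, 37 degrees C).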
TDP1 cell CPT = qHTS for Inhibitors of human tyrosyl-DNA phosphodiesterase 1 (TDP1): qHTS in cells in presence of CPT. actives 12% (n = 420,000). AID 686979, 2013. chicken DT40 Tdp1-/-;hTDP1 cells + 20 nM CPT, ATP luminescence, 48 h. Potency, µM (doses to about 46.2 µM), inactives show at the highest dose activity change, negative = growth inhibition, usual class: inhibitors; also: nearly all actives have a fitted effect of over 55% in size
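Chicken DT40 Tdp1-/- cells stably complemented with human TDP1 were seeded at 400 cells/well in medium containing 20 nM camptothecin, exposed to pin-transferred compounds, and grown at 37 °C for at least 48 hr. Viability was read as ATP luminescence.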
KB-V1 cytotox = qHTS assay for MDR1-selective chemotherapeutics: Primary screen using the drug-selected MDR subline cells KB-V1 | AID 1347076, 2019 | KB-V1 MDR cells viability, CellTiter-Glo, 72 h | Potency, µM (top dose mostly 46.1 µM), usual class: cytotoxic | actives 3.4% (n = 400,000); also: nearly all actives have a fitted effect of over 60% in size
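KB-V1 MDR subline cells in DMEM (phenol-red free, 10% FBS) exposed to compounds in qHTS concentration series for 72 h at 37 degrees C. Viability read by CellTiter-Glo luminescence; concentration-effect curves fitted after normalization and correction.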
KB-3-1 cytotox = qHTS assay for MDR1-selective chemotherapeutics: Primary screen using the parental adenocarcinoma cell KB-3-1. KB-3-1 viability, CellTiter-Glo ATP luminescence, 72 h. Potency, µM (series often up to 46.1 µM), most hits filed as cytotoxic. actives 1.4% (n = 400,000). AID 1347075, 2019; also: nearly all actives have a fitted effect of over 60% in size
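KB-3-1 parental drug-naive adenocarcinoma cells in DMEM/10% FBS, incubated 72 h at 37 C with pin-transferred compounds across a concentration series. Viability by CellTiter-Glo luminescence; concentration-response curves fitted after normalization.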
TDP1 cell noCPT = qHTS for Inhibitors of human tyrosyl-DNA phosphodiesterase 1 (TDP1): qHTS in cells in absence of CPT | DT40 Tdp1-/- hTDP1 cells, no CPT, ATP luminescence, 48 h | Potency, µM (doses to about 46.2 µM), without a hit: at the highest dose activity change, negative = growth inhibition, most hits filed as inhibitors | actives 15% (n = 420,000); also: nearly all actives have a fitted effect of over 55% in size
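Cells were dispensed at 400 per well, compounds added by pin tool, plates incubated ≥48 hr at 37 °C, then CellTiter-Glo added for 30 min at room temperature before luminescence reading. Line: DT40 Tdp1-/- complemented with hTDP1; camptothecin omitted.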
HT1080 IDH1KD tx = qHTS for induction of synthetic lethality in tumor cells producing 2HG: qHTS for the HT-1080-IDH1KD cell line. actives 2% (n = 360,000). Potency, µM (top dose mostly 46.1 µM), for inactives: top-dose activity, negative = toxicity, hits mostly cytotoxic. HT-1080 IDH1 knockdown viability, ATP luminescence, 48 h;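 also: 0% = DMSO wells and -100% = cell-free medium wells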
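HT-1080-IDH1KD cells (IDH1 knocked down), 750/well in RPMI with 5% FBS, treated with compound 48 h at 37 degrees C. Viability by CellTiter-Glo luminescence, normalised to DMSO and no-cell wells; concentration-response curves classed.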
* hit, by the source's call; i = inactive; ? = inconclusive; . = no result shown; [ ] = remark or other dose. In the library only some 19% were active in any assay of this set; here they are far more common. Calls follow the shape of the dose curve; as a rule, active = well fitted curve in the direction sought with a large enough effect; inconclusive = small, poorly fitted or top-dose-only effect, or another doubt; inactive = no such curve, though single readings can be large; an effect the other way counts as inactive or inconclusive. Unless noted, % is scaled to controls: 0 for no effect and ±100 for the full control effect; potency is read from the fitted curve at half-maximal effect.

SMILES	HT1080NT lethal	TDP1 cell CPT	KB-V1 cytotox	KB-3-1 cytotox	TDP1 cell noCPT	HT1080 IDH1KD tx
CCCCCCOC(=O)Nc1ccc(S(=O)(=O)Nc2cccc([N+](=O)[O-])c2)cc1	-1%	?	21µM*	i	?	0%
Cc1ccc(S(=O)(=O)N2CCCCC2)cc1NC(=O)c1ccc2c(c1)OCO2	-1%	?	?	i	?	-3%
N/C(=N\c1nc2ccccc2o1)NC(=O)c1ccccc1F	8%	-1%	i	i	?	8%
Cc1ccc(C(=O)Nc2cccc([N+](=O)[O-])c2)cc1S(=O)(=O)Nc1cccc(C(=O)O)c1	-7%	?	i	i	?	-12%
COc1ccc(OCc2ccc(-c3nc(C#N)c(NCc4cccnc4)o3)o2)cc1	.	?	i	i	18µM*	.
O=S(=O)(c1ccc(Cl)cc1)N1CCN(S(=O)(=O)N2CCCCCC2)CC1	10%	8%	i	i	-4%	20%
CCn1c(-c2ccccc2F)nc2cc(NC(C)=O)cc(C(=O)N3CCCC3c3nccs3)c21 (configuration not stated)	.	7%[9.04 µM]	.	.	2%	.
CCNc1ccc(-c2nc(-c3ccco3)no2)cc1[N+](=O)[O-]	.	-6%	?	i	-11%	.
Clc1ccccn1	-8%	18%	i	i	1%	10%
O=C(NCc1ccccc1Cl)C1CCCN(S(=O)(=O)c2cccc3nsnc23)C1 (configuration not stated)	2%	?	?	i	?	0%
CC1(C(=O)Nc2ccc3c(c2)OCCO3)CCN1Cc1ccccc1OC(F)F (configuration not stated)	5%	?	?	i	?	2%
Cn1c(=O)[nH]c(=O)c2c1nc(Br)n2CC(O)COc1ccc(Cl)cc1 (configuration not stated)	?	?	i	?	-52%	?
C/C(=N\NC(=O)C1(C)NC(C)(C)Cc2ccccc21)c1ccccc1 (configuration not stated)	-2%	0%	i	i	-22%	7%
COC(=O)CCC(=O)Nc1ccc(S(=O)(=O)Nc2nc(C)cc(C)n2)cc1	-4%	-16%	i	i	1%	4%
CC1=CC(C)(C)NC(=S)N1c1ccc(C)c(C)c1	2%	?	i	?	?	-4%
C/C(=N\NC(=S)NCC(C)(C)C)c1cc(F)cc(F)c1O	-15%	15µM*	?	i	15µM*	?
COc1cc(C(=O)NC2CCN(C)CC2)ccc1Nc1ncc2c(n1)N(C1CCCCC1)CCC(=O)N2C	?	0.92µM*	i	?	0.58µM*	4.6µM*
CCc1ccc(S(=O)(=O)c2nnn3c2nc(N2CCC(C(N)=O)CC2)c2cc(Cl)ccc23)cc1	.	?	i	i	23µM*	.
CCCNc1ccc(-c2nc(-c3ccncc3)no2)cc1[N+](=O)[O-]	.	-17%	i	i	-5%	.
Cc1cn(CC(=O)N(C)Cc2ccco2)c(=O)[nH]c1=O	-2%	-6%	i	i	-6%	0%
CCCCn1cc(S(=O)(=O)c2ccc(CC)cc2)c(=O)c2cc(F)c(N3CCOCC3)cc21	.	?	i	i	18µM*	.
O=C(Cn1nnc(-c2ccc(CN3CCOCC3)cc2)n1)N(c1ccccc1)c1ccccc1	-3%	18µM*	?	i	21µM*	0%
O=C(Nc1cccc(F)c1)C1CCCN(S(=O)(=O)c2cccc3cccnc23)C1 (configuration not stated)	-2%	18µM*	i	?	23µM*	0%
NNC(=O)C(=O)Nc1ccc(O)cc1	7.3µM*	2%	i	?	6%	?
O=C(c1ccccc1OCc1ccccc1Br)N1CCN(c2ncccn2)CC1	?	?	6.5µM*	?	?	?
SMILES	HT1080NT lethal	TDP1 cell CPT	KB-V1 cytotox	KB-3-1 cytotox	TDP1 cell noCPT	HT1080 IDH1KD tx
Cc1cccc(N2CCN(C(=O)c3c4c(nc5ccccc35)C(=O)N(C3CCCCC3)C4)CC2)c1C	.	7.3µM*	i	i	5.8µM*	.
CC1CCN(C(=O)c2[nH]cnc2C(=O)NC2CCN(C(=O)OC(C)(C)C)CC2)CC1	0%	?	i	i	-5%	2%
CCCNC(=S)N1CCC(C(=O)c2ccc(Cl)cc2)CC1	0%	23µM*	i	i	?	-14%
Cc1ccc(N(Cc2ccccc2)C(=O)c2cc(S(=O)(=O)N3CCOCC3)ccc2N2CCCC2)cc1	-2%	21µM*	i	i	21µM*	-9%
COc1ccc(C2c3[nH]c4ccccc4c3C[C@H]3C(=O)N(C4CCN(Cc5ccccc5)CC4)CC(=O)N23)c(OC)c1 (some centres not stated)	-16%	?	i	i	15µM*	-1%
Cc1ccc(CS(=O)(=O)c2ncc(Cl)c(C(=O)Nc3nc4ccc(C)cc4s3)n2)cc1	.	2.9µM*	i	i	3.7µM*	.
O=C(Cn1nc(-c2ccc(Cl)cc2)c2ccccc2c1=O)Nc1cccc(Br)c1	.	-21%	i	i	-9%	.
